# The supplement of paper PMC4466140
# B1: unnamed (peptide)
# chain: GATNNAPTLPKRKNP
# Biological target: AgAbp1
# Test: SPOT peptide array binding signal intensity (averaged, normalized) (arbitrary units (background-subtracted, floor 0; scale differs between SH3 domains)); higher = stronger binding of the SH3 domain to the peptide
# Summary of the method: (§1)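 Binding signal is given in arbitrary units that differ between domains and is the normalized, background-subtracted spot intensity averaged across replicates. Each GST-SH3 fusion from one of four yeast species was made in E. coli BL21(DE3), purified on glutathione Sepharose and incubated at 10 μg/ml overnight at 4°C on cellulose-bound synthetic 15-mer peptides in which cysteines were replaced by serines. Detection used anti-GST antibody, an HRP anti-mouse secondary and luminol, followed by imaging and Genespotter quantification.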
row,Binder,SPOT peptide array binding signal intensity
1,B1,94.5

# Biological target: AgBbc1
# Test: as above
# Summary of the method: as §1
row,Binder,SPOT peptide array binding signal intensity
1,B1,80.5

# Biological target: AgBem1-D1
# Test: as above
# Summary of the method: as §1
row,Binder,SPOT peptide array binding signal intensity
1,B1,15

# Biological target: AgBzz1-D1
# Test: as above
# Summary of the method: as §1
row,Binder,SPOT peptide array binding signal intensity
1,B1,60.2

# Biological target: AgBzz1-D2
# Test: as above
# Summary of the method: as §1
row,Binder,SPOT peptide array binding signal intensity
1,B1,21

# Biological target: AgCyk3
# Test: as above
# Summary of the method: as §1
row,Binder,SPOT peptide array binding signal intensity
1,B1,≤ 0

# Biological target: AgFus1
# Test: as above
# Summary of the method: as §1
row,Binder,SPOT peptide array binding signal intensity
1,B1,15.5

# Biological target: AgHof1
# Test: as above
# Summary of the method: as §1
row,Binder,SPOT peptide array binding signal intensity
1,B1,32.9

# Biological target: AgHse1
# Test: as above
# Summary of the method: as §1
row,Binder,SPOT peptide array binding signal intensity
1,B1,≤ 0

# Biological target: AgLsb1
# Test: as above
# Summary of the method: as §1
row,Binder,SPOT peptide array binding signal intensity
1,B1,11.4

# Biological target: AgLsb4
# Test: as above
# Summary of the method: as §1
row,Binder,SPOT peptide array binding signal intensity
1,B1,2730

# Biological target: AgMyo5
# Test: as above
# Summary of the method: as §1
row,Binder,SPOT peptide array binding signal intensity
1,B1,≤ 0

# Biological target: AgNbp2
# Test: as above
# Summary of the method: as §1
row,Binder,SPOT peptide array binding signal intensity
1,B1,7.25

# Biological target: AgRvs167
# Test: as above
# Summary of the method: as §1
row,Binder,SPOT peptide array binding signal intensity
1,B1,47.3

# Biological target: AgSho1
# Test: as above
# Summary of the method: as §1
row,Binder,SPOT peptide array binding signal intensity
1,B1,3.75

# Biological target: AgSla1-D1-D2
# Test: as above
# Summary of the method: as §1
row,Binder,SPOT peptide array binding signal intensity
1,B1,7

# Biological target: AgSla1-D3
# Test: as above
# Summary of the method: as §1
row,Binder,SPOT peptide array binding signal intensity
1,B1,0.75

# Biological target: CaAbp1-D1
# Test: as above
# Summary of the method: as §1
row,Binder,SPOT peptide array binding signal intensity
1,B1,131

# Biological target: CaAbp1-D2
# Test: as above
# Summary of the method: as §1
row,Binder,SPOT peptide array binding signal intensity
1,B1,155

# Biological target: CaBbc1
# Test: as above
# Summary of the method: as §1
row,Binder,SPOT peptide array binding signal intensity
1,B1,532

# Biological target: CaBem1-D1
# Test: as above
# Summary of the method: as §1
row,Binder,SPOT peptide array binding signal intensity
1,B1,6

# Biological target: CaBzz1-D1
# Test: as above
# Summary of the method: as §1
row,Binder,SPOT peptide array binding signal intensity
1,B1,232

# Biological target: CaBzz1-D2
# Test: as above
# Summary of the method: as §1
row,Binder,SPOT peptide array binding signal intensity
1,B1,≤ 0

# Biological target: CaCyk3
# Test: as above
# Summary of the method: as §1
row,Binder,SPOT peptide array binding signal intensity
1,B1,2.75

# Biological target: CaFus1
# Test: as above
# Summary of the method: as §1
row,Binder,SPOT peptide array binding signal intensity
1,B1,≤ 0

# Biological target: CaHof1
# Test: as above
# Summary of the method: as §1
row,Binder,SPOT peptide array binding signal intensity
1,B1,1.25

# Biological target: CaHse1
# Test: as above
# Summary of the method: as §1
row,Binder,SPOT peptide array binding signal intensity
1,B1,2.25

# Biological target: CaLsb1
# Test: as above
# Summary of the method: as §1
row,Binder,SPOT peptide array binding signal intensity
1,B1,0.5

# Biological target: CaLsb4
# Test: as above
# Summary of the method: as §1
row,Binder,SPOT peptide array binding signal intensity
1,B1,4150

# Biological target: CaMyo5
# Test: as above
# Summary of the method: as §1
row,Binder,SPOT peptide array binding signal intensity
1,B1,3

# Biological target: CaNbp2
# Test: as above
# Summary of the method: as §1
row,Binder,SPOT peptide array binding signal intensity
1,B1,≤ 0

# Biological target: CaRvs167
# Test: as above
# Summary of the method: as §1
row,Binder,SPOT peptide array binding signal intensity
1,B1,125

# Biological target: CaRvs167-3
# Test: as above
# Summary of the method: as §1
row,Binder,SPOT peptide array binding signal intensity
1,B1,3.25

# Biological target: CaSho1
# Test: as above
# Summary of the method: as §1
row,Binder,SPOT peptide array binding signal intensity
1,B1,≤ 0

# Biological target: CaSla1-D1-D2
# Test: as above
# Summary of the method: as §1
row,Binder,SPOT peptide array binding signal intensity
1,B1,47

# Biological target: CaSla1-D3
# Test: as above
# Summary of the method: as §1
row,Binder,SPOT peptide array binding signal intensity
1,B1,≤ 0

# Biological target: ScAbp1
# Test: as above
# Summary of the method: as §1
row,Binder,SPOT peptide array binding signal intensity
1,B1,120

# Biological target: ScBbc1
# Test: as above
# Summary of the method: as §1
row,Binder,SPOT peptide array binding signal intensity
1,B1,7.12

# Biological target: ScBem1-D1
# Test: as above
# Summary of the method: as §1
row,Binder,SPOT peptide array binding signal intensity
1,B1,≤ 0

# Biological target: ScBzz1-D1
# Test: as above
# Summary of the method: as §1
row,Binder,SPOT peptide array binding signal intensity
1,B1,10.5

# Biological target: ScBzz1-D2
# Test: as above
# Summary of the method: as §1
row,Binder,SPOT peptide array binding signal intensity
1,B1,12.5

# Biological target: ScCyk3
# Test: as above
# Summary of the method: as §1
row,Binder,SPOT peptide array binding signal intensity
1,B1,≤ 0

# Biological target: ScFus1
# Test: as above
# Summary of the method: as §1
row,Binder,SPOT peptide array binding signal intensity
1,B1,6.5

# Biological target: ScHof1
# Test: as above
# Summary of the method: as §1
row,Binder,SPOT peptide array binding signal intensity
1,B1,0.25

# Biological target: ScHse1
# Test: as above
# Summary of the method: as §1
row,Binder,SPOT peptide array binding signal intensity
1,B1,27.2

# Biological target: ScLsb1
# Test: as above
# Summary of the method: as §1
row,Binder,SPOT peptide array binding signal intensity
1,B1,242

# Biological target: ScLsb2
# Test: as above
# Summary of the method: as §1
row,Binder,SPOT peptide array binding signal intensity
1,B1,3.5

# Biological target: ScLsb3
# Test: as above
# Summary of the method: as §1
row,Binder,SPOT peptide array binding signal intensity
1,B1,4610

# Biological target: ScLsb4
# Test: as above
# Summary of the method: as §1
row,Binder,SPOT peptide array binding signal intensity
1,B1,2740

# Biological target: ScMyo3
# Test: as above
# Summary of the method: as §1
row,Binder,SPOT peptide array binding signal intensity
1,B1,≤ 0

# Biological target: ScMyo5
# Test: as above
# Summary of the method: as §1
row,Binder,SPOT peptide array binding signal intensity
1,B1,≤ 0

# Biological target: ScNbp2
# Test: as above
# Summary of the method: as §1
row,Binder,SPOT peptide array binding signal intensity
1,B1,4.5

# Biological target: ScPex13
# Test: as above
# Summary of the method: as §1
row,Binder,SPOT peptide array binding signal intensity
1,B1,182

# Biological target: ScRvs167
# Test: as above
# Summary of the method: as §1
row,Binder,SPOT peptide array binding signal intensity
1,B1,960

# Biological target: ScSho1
# Test: as above
# Summary of the method: as §1
row,Binder,SPOT peptide array binding signal intensity
1,B1,≤ 0

# Biological target: ScSla1-D1-D2
# Test: as above
# Summary of the method: as §1
row,Binder,SPOT peptide array binding signal intensity
1,B1,20.8

# Biological target: ScSla1-D3
# Test: as above
# Summary of the method: as §1
row,Binder,SPOT peptide array binding signal intensity
1,B1,≤ 0

# Biological target: SpAbp1-D1
# Test: as above
# Summary of the method: as §1
row,Binder,SPOT peptide array binding signal intensity
1,B1,102

# Biological target: SpBbc1
# Test: as above
# Summary of the method: as §1
row,Binder,SPOT peptide array binding signal intensity
1,B1,1

# Biological target: SpBzz1-D1
# Test: as above
# Summary of the method: as §1
row,Binder,SPOT peptide array binding signal intensity
1,B1,286

# Biological target: SpBzz1-D2
# Test: as above
# Summary of the method: as §1
row,Binder,SPOT peptide array binding signal intensity
1,B1,0.25

# Biological target: SpCyk3
# Test: as above
# Summary of the method: as §1
row,Binder,SPOT peptide array binding signal intensity
1,B1,≤ 0

# Biological target: SpHof1
# Test: as above
# Summary of the method: as §1
row,Binder,SPOT peptide array binding signal intensity
1,B1,2.75

# Biological target: SpHof1-2
# Test: as above
# Summary of the method: as §1
row,Binder,SPOT peptide array binding signal intensity
1,B1,0.625

# Biological target: SpHof1-3
# Test: as above
# Summary of the method: as §1
row,Binder,SPOT peptide array binding signal intensity
1,B1,65.5

# Biological target: SpHse1
# Test: as above
# Summary of the method: as §1
row,Binder,SPOT peptide array binding signal intensity
1,B1,11

# Biological target: SpLsb1
# Test: as above
# Summary of the method: as §1
row,Binder,SPOT peptide array binding signal intensity
1,B1,118

# Biological target: SpLsb4
# Test: as above
# Summary of the method: as §1
row,Binder,SPOT peptide array binding signal intensity
1,B1,6350

# Biological target: SpMyo1
# Test: as above
# Summary of the method: as §1
row,Binder,SPOT peptide array binding signal intensity
1,B1,≤ 0

# Biological target: SpNbp2
# Test: as above
# Summary of the method: as §1
row,Binder,SPOT peptide array binding signal intensity
1,B1,2

# Biological target: SpPex13
# Test: as above
# Summary of the method: as §1
row,Binder,SPOT peptide array binding signal intensity
1,B1,3.5

# Biological target: SpRvs167
# Test: as above
# Summary of the method: as §1
row,Binder,SPOT peptide array binding signal intensity
1,B1,1270

# Biological target: SpSla1-D1-D2
# Test: as above
# Summary of the method: as §1
row,Binder,SPOT peptide array binding signal intensity
1,B1,7

# Biological target: SpSla1-D3
# Test: as above
# Summary of the method: as §1
row,Binder,SPOT peptide array binding signal intensity
1,B1,15
